3CLpro inhibitor = SARS-CoV 3CLpro protease inhibition | hit rate 0.14% among 290,000 | inhibition, % at 6 µM | recombinant SARS-CoV 3CLpro, quenched FRET peptide cleavage | P0C6X7; in the data active = inhibition above about 12%
PriA SSB inh = K. pneumoniae PriA-SSBct interaction inhibition; AlphaScreen SSBct-PriA binding, biotinylated peptide; inhibition, % at 33 µM; AID 1272365; hit rate 0.6% among 430,000; in the data active = inhibition mostly above about 37%, no sharp cut-off; inactive = mostly below about 20%;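 also: plate controls were negative control peptide for no effect and reference peptide for full effect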
TcdB GH inh = inhibitors of Clostridioides difficile toxin B glycohydrolase | hit rate 0.24% among 350,000 | TcdB glycohydrolase enzymatic assay, plate reader | P18177 | AID 652162 | inhibition, % at 9.99 µM; in the data active = inhibition above about 10%
Vc quorum ag = induces V. cholerae light production without autoinducers. V. cholerae BH1578 lux reporter, luminescence, 6 h. activation, % at 18.7 µM. hit rate 0.16% among 350,000; in the data active = activation mostly above about 9.7%, no sharp cut-off
CCHF vOTU inh-1 = blocks the CCHF virus ovarian tumor domain protease; CCHFV vOTU protease, Pep-AMC fluorescence; inhibition, % at 11.5 µM; hit rate 0.55% among 370,000; AID 651958; also: 0% = vehicle wells with enzyme and 100% = no enzyme wells
VHR inh abs = DUSP3 (human) phosphatase inhibition | recombinant VHR phosphatase, pNPP absorbance | P51452 | hit rate 0.52% among 290,000 | AID 1654 | inhibition, % at 13.3 µM; in the data active = inhibition above about 50%
Target sequence (P51452 whole entry, looked up): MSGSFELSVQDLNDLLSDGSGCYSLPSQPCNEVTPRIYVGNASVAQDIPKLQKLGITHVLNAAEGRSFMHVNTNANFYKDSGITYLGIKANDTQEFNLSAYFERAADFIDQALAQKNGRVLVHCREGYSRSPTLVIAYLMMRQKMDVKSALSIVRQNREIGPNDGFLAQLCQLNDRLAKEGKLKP
CCHF vOTU inh-2 = confirmation of CCHF virus vOTU protease inhibitors | shares compounds with CCHF vOTU inh-1 | Recombinant CCHFV vOTU, Pep-AMC fluorescence | inhibition, % at 11.5 µM | hit rate 17% among 1,900
* marks the source's active call; other numbers are inactive results; i = inactive; · = no result shown. Only some compounds are listed: those with a hit (about 1.3% of all), similar ones and a draw of the others. Rule as the data show it, unless noted: active = inhibition above about 30%; inactive = the rest.

SMILES | 3CLpro inhibitor | PriA SSB inh | TcdB GH inh | Vc quorum ag | CCHF vOTU inh-1 | VHR inh abs | CCHF vOTU inh-2
Cc1nc(-c2ccccc2F)sc1CNC(=O)c1c(-c2ccccc2Cl)noc1C | · | -13 | · | · | · | · | ·
CCOC(=O)C1(Cc2cccc(OC)c2)CCN(Cc2cccc(O)c2)CC1 | 0 | 0 | -1 | -1 | 31* | 30 | -23
CCN(CC)S(=O)(=O)c1ccc(C(=O)Nc2nnc(Cc3cccs3)o2)cc1 | · | 41 | · | · | · | · | ·
Cc1cc(C)c(C)c(S(=O)(=O)NCc2ccc(C(=O)Nc3ccc(-c4nc5ccccc5s4)cc3)cc2)c1C | · | -24 | · | · | · | · | ·
O=C(COCc1ccccc1)NCC[C@H](O)C1CCOCC1 | · | -14 | · | · | · | · | ·
Cc1nnc(N/N=C/c2c(Cl)cccc2Cl)n1N | 8 | · | 0 | 0 | 75* | 2 | -8
CSC[C@@](C)(O)CNC(=O)C(=O)Nc1cc(F)ccc1F | · | -7 | · | · | · | · | ·
CC1(C(=O)NCc2cccc(C(F)(F)F)c2)CCN1CCc1ccccc1 (stereo unspecified) | · | · | 0 | i | 31* | · | 3
O=C(c1ccco1)N(CCC(c1ccccc1)c1ccco1)Cc1ccc(F)cc1 (stereo unspecified) | 7 | -8 | 0 | 0 | · | 20 | ·
S=C(NCCN1CCOCC1)Nc1ccc(Cl)cc1Cl | 9 | -15 | 1 | 0 | 8 | -7 | ·
CC(C)CC(NC(=O)C(Cc1ccc(OCc2ccccc2)cc1)NC(=O)OC(C)(C)C)C(N)=O (stereo unspecified) | 0 | -8 | · | -1 | 32* | -20 | -12
CCOc1cc(/C=N/Nc2nnc(C)n2N)ccc1O | -4 | · | -6 | -1 | 117* | -5 | 5
CCC(=O)N1CC[C@H]2[C@@H]1c1cc(-c3ccccc3)ccc1N(C)[C@H]2CO | · | · | 4 | · | · | · | ·
O=C(CSc1nccc2ccccc12)N1CCN(c2ccccn2)CC1 | 2 | -13 | -12 | 0 | 65* | 25 | -10
O=[N+]([O-])c1ccc(COc2cccc(CNc3ccc(F)cc3)c2)cc1 | 4 | -7 | · | 0 | -8 | 15 | ·
Cc1ccc(Cn2nnc3c(=O)[nH]c(C4CCCN(S(=O)(=O)c5ccccc5F)C4)nc32)cc1 (stereo unspecified) | 0 | -2 | 1 | 0 | 10 | -29 | ·
COc1cccc(OCc2cc(C(=O)N(C)C3CCOCC3)no2)c1 | -8 | 1 | 0 | 2 | 30* | -7 | -10
CC(=O)Nc1cccc(NC(=O)Cc2cc(=O)[nH]c(SCc3ccccc3)n2)c1 | · | -1 | · | · | · | · | ·
Cc1ccc(S(=O)(=O)Nc2ccccc2C(=O)Nc2nc(-c3ccc(F)cc3)cs2)cc1 | 6 | -8 | -1 | 0 | 30* | 2 | -16
Cc1ccc([C@@H]2CC=C(C(=O)O)[C@H](c3ccc(C(C)(C)C)cc3)N2S(=O)(=O)c2ccc(C)cc2)cc1 | · | 2 | -3 | -1 | 42* | · | 19
O=C(c1cccc(S(=O)(=O)N2CCc3ccccc32)c1)N1CCc2ccccc2C1 | · | -3 | 1 | -3 | 16 | · | ·
COc1cc(CNCCc2c[nH]c3ccccc23)cc(OC)c1OC | · | · | 1 | i | -3 | · | ·
COc1cc2c(cc1OC)C(C)N(C(=O)c1cccs1)CC2 (stereo unspecified) | 3 | -15 | 1 | -1 | -14 | 11 | ·
O=C(NCc1cccs1)C(=O)NCC(c1ccco1)N1CCc2ccccc21 (stereo unspecified) | · | 21 | · | · | · | · | ·
CCOC(=O)C1CCCN(C(=O)Cc2csc(NC(=O)Nc3ccccc3OC)n2)C1 (stereo unspecified) | · | 13 | · | · | · | · | ·
SMILES | 3CLpro inhibitor | PriA SSB inh | TcdB GH inh | Vc quorum ag | CCHF vOTU inh-1 | VHR inh abs | CCHF vOTU inh-2
O=C(Cn1c(=O)oc2ccccc21)NCC1(O)CCc2ccccc2C1 (stereo unspecified) | · | -11 | · | · | · | · | ·
CCc1nnc(N/N=C/c2c(C)[nH]c3ccccc23)n1N | 2 | · | 1 | 0 | 112* | 29 | -11
O=C1C(=O)N(CN2CCN(c3ccccc3Cl)CC2)c2ccccc21 | · | -5 | · | · | · | · | ·
CCN(CC(=O)c1c(N)n(C)c(=O)n(C)c1=O)c1cccc2ccccc12 | -1 | -4 | · | 0 | 82* | -15 | -8
CCOc1ccc(/C=C2\SC(=S)N(NS(=O)(=O)c3ccccc3)C2=O)cc1OC | 10 | 2 | 2 | -1 | 41* | 13 | 10
O=C(CCc1ccc(S(=O)(=O)N2CCOCC2)cc1)Nc1ccc(F)c(F)c1F | · | 18 | 0 | i | 35* | · | -15
